Each structure is given as a SMILES string.

This is an account of results in PubChem BioAssay.

The test in a line: JC-1 mitochondrial potential readout, lung cancer cells – cell-based, A549, JC-1 fluorescence, basal, 24 h, 100 nL, profiling panel (AID 1138).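 Note: A549 lung adenocarcinoma cells under basal conditions with no added stimulus; test concentration not given here.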 The note with it: higher = more signal.
`CN(C)C(=O)[C@@]1(Cc2ccccc2)COC(c2ccc(OCCCO)cc2)=N1` came in with a z-score of 1.18.
With `CO[C@H]1O[C@H](CO)[C@@H](OC(=O)CCc2ccccc2)[C@H](OC(=O)c2cc3ccccc3[nH]2)[C@H]1OC(=O)c1cc2ccccc2[nH]1` the figure was -0.201.
Regarding `CN1C(=O)C2C=CC(C(O)c3cc(C(F)(F)F)cc(C(F)(F)F)c3)N(Nc3ccccc3)C2C1=O` (configuration not stated), the z-score was found to be 0.587.
As for `COCCOC(=O)N1C(=O)[C@@]2(c3cc(C#CCCO)ccc31)[C@H](C(N)=O)[C@H]1C(=O)O[C@H](c3ccccc3)[C@H](c3ccccc3)N1[C@@H]2c1ccc(OCCO)cc1`, the z-score is -1.03.
The result for `COCCOC(=O)N1C(=O)[C@@]2(c3cc(C#Cc4ccc(OC)cc4)ccc31)[C@H](C(=O)NC[C@H](O)c1ccccc1)[C@H]1C(=O)O[C@H](c3ccccc3)[C@H](c3ccccc3)N1[C@@H]2c1ccc(OCCO)cc1` reads -1.77; that for `COCCOC(=O)N1C(=O)[C@@]2(c3cc(C#CCNC(N)=O)ccc31)[C@H](c1ccc(OCCO)cc1)N1[C@H](c3ccccc3)[C@H](c3ccccc3)OC(=O)[C@H]1[C@@H]2C(N)=O`, -0.405.
With `CC(=O)NCCCC[C@@H]1NC(=O)[C@H]2C[C@@H](C(=O)NCCCCCNC(=O)CS)[C@@H](c3cccc(OCCO)c3)N2C1=O` the figure was 0.0396.
In turn, `O=C1O[C@H](c2ccccc2)[C@H](c2ccccc2)N2[C@H]1[C@@H](C(=O)N1CCCCCCC1)[C@]1(C(=O)Nc3ccc(C#CC4(O)CCCCCC4)cc31)[C@H]2c1ccccc1OCCO` had a z-score of 0.589.
The result for `COCCCNC(=O)[C@@]1(c2ccc([N+](=O)[O-])cc2)CC(=O)N(CC23CC4CC(CC(C4)C2)C3)[C@@H]1c1ccc(CO)cc1I` reads -0.189; that for `COc1ccc(C#Cc2ccc3c(c2)[C@]2(C(=O)N3)[C@H](C(=O)N3CCCCCCC3)[C@H]3C(=O)O[C@H](c4ccccc4)[C@H](c4ccccc4)N3[C@@H]2c2ccc(O)cc2)cc1`, -0.316.
Take `C=C(/C(=C/C[C@H](OC(=O)c1ccncc1)c1cccc(OCCO)c1)c1cnc2ccccc2c1)C(C)C`: the z-score stood at 0.945.
The result for `CCCCCCCCCCC(O)C1C=CC2C(=O)N(C)C(=O)C2N1Nc1cc(OC)c(OC)c(OC)c1` (configuration not stated) reads 1.06; that for `Nc1cc(Br)ccc1C(=O)O`, 1.28.
The result for `CN(C)C(=O)[C@]1(CCS(=O)(=O)c2ccccc2)N=C(c2ccc(OCCCO)cc2)O[C@@H]1c1ccccc1` reads 0.17.
With `O=C1N(CCS(=O)(=O)c2ccccc2)Cc2ccccc2[C@@H]2OC(c3ccc(OCCCO)cc3)=N[C@]12CCS(=O)(=O)c1ccccc1` the figure was -1.19.
Compound `COc1ccc([Si](C)(C)[C@H]2[C@H](CC(=O)N3Cc4ccccc4C[C@H]3CO)O[C@@]3(C(=O)N(Cc4ccc(N5C(=O)c6cccc7cccc5c67)cc4)c4ccccc43)[C@@H]2C)cc1` gave a z-score of 1.34.
The result for `COCC1=C2[C@@H](CCc3ccccc3)OB(O)C[C@@H]2[C@@H]2C(=O)N(C)C(=O)[C@@H]2C1` reads -0.0837.
The result for `CC(C)OC(=O)CC(=O)CC(O)c1ccc([N+](=O)[O-])cc1` (configuration not stated) reads 0.276; that for `CC(C)C(=C=CC[C@@H](O)c1cccc(OCCO)c1)C[C@@H](O)c1ccccn1`, 0.386; that for `C=CCC(OC(C)=O)[C@@H]1[C@@H](N(Cc2cccc3ccccc23)C(=O)c2cccc3ccccc23)c2cc(OCCCO)ccc2N1C(=O)c1ccc2ccccc2c1` (some centres not stated), -0.348.
`CC(=O)N1CC(C(O)C2C=CC3C(=O)NC(=O)C3N2Nc2ccc(Cl)cc2Cl)c2ccccc21` (configuration not stated) displayed a z-score of 0.125.
The result for `COC(=O)[C@@]1(Cc2ccc(F)cc2)[C@H]2c3cc(C(=O)N(C)C)n(Cc4c(CO)[nH]cc(C)c4=O)c3C[C@H]2CN1C(=O)c1ccccc1` reads 0.932; that for `CC(C)[C@H]1NC(=O)[C@@]23C(=O)N[C@@H](Cc4ccccc4)C2[C@H](C)[C@@]2(C)O[C@H]2C3/C=C/CCC/C=C/CNC(=O)[C@H](Cc2ccccc2)NC1=O` (some centres not stated), -0.69; that for `CCOC(=O)C[C@H]1[C@H](OC(=O)c2ccccc2-c2ccccc2)[C@@H](NC(=O)c2ccccc2)c2cc(OCCCO)ccc2N1C(=O)c1ccccc1`, 0.629.
With `COC(=O)[C@@]1(Cc2ccccc2CN=[N+]=[N-])N=C(c2ccc(OCCCO)cc2)O[C@H]1c1ccccc1` the figure was -0.734; with `C=C(COC)C(=O)CC[C@@H](OC(=O)c1cccnc1)c1ccccc1OCCO`, -0.0536.
The result for `CC1CC/C=C\[C@H]2OC34C=CCN(CCN5CCOCC5)C(=O)[C@H]3N(C(C)CO)C(=O)[C@@H]4C2C(=O)O1` (some centres not stated) reads 0.224.
